PNC inhibitor: perinucleolar compartment assembly inhibition; PC3M PTB-GFP, PNC prevalence imaging, 16 h; active compounds read low; activity change (PNC), negative = inhibition, % at 10 µM; 3.1% of 140,000 active; AID 2417;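 active = readout at or below -70, meaning at least 70% loss of cells showing the perinucleolar compartment, a nuclear body marking cancer cells; inconclusive = readout between -30 and a set limit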;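 note: plate controls were DMSO wells for no effect and camptothecin positive control wells for full effect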
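Compounds are pinned in duplicate onto adhered PC3M cells stably expressing GFP-tagged PTB and incubated 16 h at 37 C. Cells are then fixed, nuclei stained with Hoechst, and PNC-positive cells counted.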
ALDH1A1 block: blocks purified human ALDH1A1 activity. P00352. Purified ALDH1A1, NADH fluorescence, propionaldehyde substrate. Potency, µM (titrated, usually from 75.3 µM), without a hit: at the top dose activity, negative = inhibition, actives largely listed as inhibitors. 7.3% of 220,000 active. AID 1030;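 note: potency is the fitted concentration of half-maximal effect; plate controls were no enzyme wells and a reference inhibitor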
IMPase cell inh: cell-permeable inhibitors of inositol monophosphatase (IMPase); CHO-M1 cells, IP1 accumulation, HTRF TR-FRET ratio; inhibition (IP1 accumulation), % at 46.1 µM; P97697; 120,000 tested, under 10 active; active = well fitted curve in the direction sought with a large enough effect in the signal ratio, not every such curve was filed as active; inconclusive = small, poorly fitted or top-dose-only effect, or a change in a side signal; inactive = no such curve, though single readings can be large or run the other way; the % refers to the signal ratio;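 note: cells stimulated with carbachol in lithium chloride buffer; plate controls were DMSO basal wells for no effect and reference inhibitor wells for full effect; higher means more IMPase inhibition seen as more IP1 and lower FRET ratio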
Target sequence (P97697 whole entry, looked up): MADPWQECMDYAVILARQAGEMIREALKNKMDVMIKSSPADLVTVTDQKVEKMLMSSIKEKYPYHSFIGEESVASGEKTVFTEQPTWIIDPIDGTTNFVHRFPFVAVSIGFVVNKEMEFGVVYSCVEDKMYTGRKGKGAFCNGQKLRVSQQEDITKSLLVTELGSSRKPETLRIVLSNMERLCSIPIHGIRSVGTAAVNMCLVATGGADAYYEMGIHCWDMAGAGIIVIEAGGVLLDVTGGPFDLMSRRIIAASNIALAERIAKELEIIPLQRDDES
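Measured: the HTRF emission ratio (665/620 nm) plus the 620 nm donor channel, each fitted to the Hill equation to give AC50. Cells were CHO-M1 given compounds up to 46 uM and a 30 min carbachol stimulation at 37C.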
12-hLO inh: inhibitors of human 12-lipoxygenase (ALOX12) | purified 12-hLO, xylenol orange hydroperoxide absorbance | Potency, µM (titrated, usually from 57.1 µM), for the others: at the highest dose activity change, negative = inhibition, actives largely listed as inhibitors | 0.12% of 150,000 active | P18054 | AID 1452; active = well fitted curve in the direction sought with a large enough effect; inconclusive = small, poorly fitted or top-dose-only effect, or another doubt; inactive = no such curve, though single readings can be large; an effect the other way counts as inactive or inconclusive; note: potency is the fitted concentration of half-maximal effect; nearly all actives have a fitted effect of over 55% in size
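Lipoxygenase turnover measured by absorbance at 573 and 405 nm after Fe-XO development. Human 12hLO 150 nM, arachidonate 40 uM, pH 7.0 Hepes buffer with detergent; 15 min compound preincubation, 30 min reaction.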
HPGD block: HPGD (human) dehydrogenase inhibition. P15428. purified HPGD, NADH fluorescence kinetic, PGE2 substrate. Potency, µM, for the others: at the top dose activity change, negative = inhibition, most hits filed as inhibitors. 4.3% of 150,000 active. AID 894; note: potency is the fitted concentration of half-maximal effect
Target sequence (P15428 whole entry, looked up): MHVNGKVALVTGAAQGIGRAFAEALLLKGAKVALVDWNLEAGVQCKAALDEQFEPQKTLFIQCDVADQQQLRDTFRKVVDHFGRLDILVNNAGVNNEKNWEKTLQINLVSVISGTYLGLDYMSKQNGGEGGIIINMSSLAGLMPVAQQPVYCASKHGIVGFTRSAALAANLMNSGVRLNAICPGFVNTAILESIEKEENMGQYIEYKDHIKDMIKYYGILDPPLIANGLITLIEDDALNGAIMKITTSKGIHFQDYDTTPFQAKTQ
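NADH formation kinetics: reaction with 30 uM PGE2 and 1 mM NAD+ (final), 20 nM enzyme, Tris-HCl pH 8 with Tween 20, after 15 min compound preincubation at room temperature. Fluorescence change, last versus first of five reads.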
IMPase Li inh: membrane-permeable IMPase blocker, potentiated with lithium | AID 1457 | Potency, µM (top dose mostly 59.4 µM), without a hit: at the highest dose activity, negative = IMPase inhibition, usual class: inhibitors | CHO-M1 cells, IP1 TR-FRET (IP-One), carbachol + lithium | 0.35% of 210,000 active; active = well fitted curve in the direction sought with a large enough effect; inconclusive = small, poorly fitted or top-dose-only effect, or another doubt; inactive = no such curve, though single readings can be large; an effect the other way counts as inactive or inconclusive;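 note: IP1 builds up when IMPase is blocked and the TR-FRET signal falls; potency is the fitted concentration of half-maximal effect; plate controls were basal vehicle for no effect and high inhibitor control for full effect; nearly all actives have a fitted effect of over 50% in size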
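IP1 accumulation measured by competitive TR-FRET in lysed CHO-M1 cells after 30 min compound exposure at 37C, with a small lithium addition to potentiate weak responses. Hill-equation AC50 from ratio and donor-channel data.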
The depositor's hits bear a star; ? = inconclusive; . = no result shown; ! = not confirmed by another sample; [ ] = dose if it differs, or a comment. This is a sample that favours compounds with a hit; in the whole collection about 11% have one here. Unless noted, calls come from the whole dose curve; as a rule, active = well fitted inhibition curve with a large enough effect (not every such curve was filed as active); inconclusive = small, poorly fitted or top-dose-only effect, or another doubt; inactive = no such curve, though single readings can be large or run the other way. Unless noted, % is set by controls: 0 for no effect and ±100 for the full control effect.

SMILES | PNC inhibitor | ALDH1A1 block | IMPase cell inh | 12-hLO inh | HPGD block | IMPase Li inh
CCCCC(=O)Cl | . | ? | . | -4% | -8% | -1%
CN(C)C1C(=O)C(C(N)=O)=C(O)[C@@]2(O)C(=O)C3=C(O)c4c(O)cccc4[C@@](C)(O)C3CC12 (some centres undefined) | . | -9% | . | -2% | -21% | 4µM*
COC(=O)NC/C=C\c1nc(CC/C=C\C(=O)O[C@H]2C[C@H]3CC(=O)O[C@@H](/C=C\CC(C)C)C[C@@H]4CC[C@H](C)[C@H](C[C@@H](OC)C[C@H](C2)O3)O4)co1 | . | -2%[13.5 µM] | . | . | . | .
Cc1cccc(OC(=O)N2CCOCC2)c1 | ? | 8% | -9 | -1% | -5% | 6%[38.3 µM]
CCCSC(=O)Cl | . | -21% | . | 2% | -8% | 10%
Cc1ncc(CN2CC=C(c3ccccc3)CC2)c(N)n1 | . | ? | . | 7% | -11% | -4%
CN(C)c1ccc(P(=O)(Nc2ccc([N+](=O)[O-])cc2)N2CCOCC2)c(NC(=O)c2cccs2)c1 (centres undefined) | -80* | -6% | 1 | -2% | ? | 8%
CC1OC(O[C@H]2C[C@@H](O)[C@]3(CO)[C@@H]4C(CC[C@]3(O)C2)[C@@]2(O)CC[C@H](C3=CC(=O)OC3)[C@@]2(C)C[C@H]4O)C(O)C(O)C1O (some centres undefined) | . | 0% | . | . | . | .
CCN(CC)CCCN=Cc1c(O)n(Cc2ccc(F)cc2)c(=O)[nH]c1=O | -8 | 11% | ? | 4% | -12% | -7%[38.3 µM]
NC1=N[C@H](O)[C@H]2C3O[C@]4(O)O[C@H](C(O)[C@@]2(N1)[C@@H]4O)C3(O)CO (some centres undefined) | . | -2% | . | -4%[0.00818 µM] | -9% | -10%
O=C(c1ccco1)N1CCC[C@@]2(CCN(Cc3ccncc3)C2)C1 | . | 10µM* | . | -1% | -7% | -3%
CCCCC/C=C\C/C=C\CCCCCCCCCC(=O)NCCO | . | -3% | . | 5% | -7% | 15%
Cc1cccc(C(=O)NC(Oc2ccccc2)C(Cl)(Cl)Cl)c1 (centres undefined) | 6 | -4% | 8 | 2% | -10% | 24%[38.3 µM]
ClC(Cl)Br | . | 3% | . | -1% | -6% | -10%
Nc1c(Cl)c(Cl)nc(C(=O)O)c1Cl | . | 12% | . | 3% | -3% | -5%
CN(C(=O)Cc1ccc(Cl)c(Cl)c1)C(CN1CCCC1)c1cccc(N=C=S)c1 (centres undefined) | . | ? | . | . | . | 36%
CCCCC/C=C\C/C=C\C/C=C\C/C=C\CCCC(=O)NCCc1ccc(O)c(O)c1 | . | 16µM*! | . | ? | ? | 15%
O=[N+]([O-])c1ccc(Nc2ccccc2)cc1 | 10 | 13% | . | ? | ? | 16%
O=C(O)C[C@H]1NCc2cc3ccccc3nc21 | . | 8%[13.5 µM] | . | 4%[11.4 µM] | -3% | 13%
COc1ccccc1N1C(=O)NC(=O)/C(=C/c2ccc3c(c2)Cc2ccccc2-3)C1=O | 14 | ? | . | -8% | ? | -6%
COc1ccc(CN2C(=O)NC(=O)/C(=C/c3ccc([N+](=O)[O-])o3)C2=O)cc1 | . | 18µM* | . | . | . | 3%
CCCCNC(=O)Oc1cc(CCl)on1 | . | 13µM* | . | . | . | -4%
CC(c1ccc(F)cc1)n1cc(C(=O)NCc2ccc3c(c2)OCO3)nn1 (centres undefined) | -90* | 1% | 4 | -11% | . | .
C=CCc1ccc(O)c(OC)c1 | . | 14µM*! | -2 | -2% | 2% | 2%
CCOC(=O)C1OC1(C)c1ccccc1 (centres undefined) | . | -3% | . | -2% | -6% | -13%
SMILES | PNC inhibitor | ALDH1A1 block | IMPase cell inh | 12-hLO inh | HPGD block | IMPase Li inh
O=c1[nH]c(O)c(N=Nc2cc([N+](=O)[O-])ccc2O)c(=O)[nH]1 | . | 20µM* | . | . | . | 15%
O=C(O)c1ccc(Cl)nc1 | 57 | 2% | . | 4% | -13% | 3%
O=C(C1CC(=O)N(C2CCCCCCC2)C1)N1CCC2(CC1)OCCO2 (centres undefined) | ? | 25µM* | 3 | -4% | -6% | -12%[38.3 µM]
CN1CCC(C)(O)C2CCCCC21 (centres undefined) | . | 10µM* | . | . | . | ?
CN(C)c1ccc(C(=O)c2ccc(N(C)C)cc2)cc1 | -29 | 28µM* | -4 | -2% | ? | 30%[38.3 µM]
CCCN1CCCC2Cc3nc(N)ncc3CC21 (centres undefined) | . | 12% | . | . | . | -5%
NC(=O)c1ccc(N=Nc2c(O)[nH]c(=O)[nH]c2=O)cc1 | 6 | 22% | 3 | -2% | -13% | -1%
Cc1nn(Cc2ccccc2)c2c1C(c1ccco1)C(C#N)=C(N)O2 (centres undefined) | ? | 28µM* | -3 | -2% | -18% | 29%[38.3 µM]
CC1(C)[C@@H]2CC[C@]1(C)CN(CCC[N+](C)(C)C)C2 | . | 9%[13.5 µM] | . | 0%[11.4 µM] | 1% | 2%
Cn1cc(NC(=O)CCl)cn1 | . | 18µM* | . | . | . | -20%
C(=C\c1ccccc1)/CN1CCN(CCOC(c2ccccc2)c2ccccc2)CC1 | . | -5% | . | . | . | 26%
C[C@]12CC[C@@H]3[C@H](CCC4=CC(=O)CC[C@]43C)[C@]1(O)CC[C@@]2(O)C(=O)CO | . | 8%[13.5 µM] | . | 2%[11.4 µM] | -7% | -10%
Cc1cc(O)c2c(c1)C(=O)c1cc(O)cc(O)c1C2=O | . | 22µM* | 5 | -5% | -29% | 16%
C[C@@]12CC[C@H](O[C@@H]3O[C@H](CO)[C@@H](O)[C@H](O)[C@@H]3O)C[C@@H]1CC[C@H]1[C@H]2CC[C@@]2(C)[C@@H](C3=CCOC3=O)CC[C@]12O | . | -7%[13.5 µM] | . | -4%[11.4 µM] | 1% | 0%
O=[As](O)(O)c1ccc(Cc2ccc([As](=O)(O)O)cc2)cc1 | . | 2.2µM* | . | -24%[11.4 µM] | 3.5µM* | 3%
CC(=O)NC(Cc1ccc(N(CCCl)CCCl)cc1)C(=O)NC(C(=O)O)C(C)C (centres undefined) | . | -14% | . | . | . | -1%
CCn1c(O)c(C(c2ccccn2)c2c(O)n(CC)c(=S)[nH]c2=O)c(=O)[nH]c1=S | 60 | 25µM* | -7 | -9% | -8% | -11%[38.3 µM]
CSc1ccc2c(c1)c(CCN)c(C)n2Cc1ccccc1Cl | . | 18%[13.5 µM] | . | 3%[11.4 µM] | -10% | -4%
CC(C)(C)n1cccc1/C=C1\C(=O)NC(=O)N(c2ccccc2)C1=O | -10 | 1.4µM* | . | 3% | 2% | 2%
O=C1c2ccccc2C(Nc2ccc(S(=O)(=O)N3CCCCCC3)cc2)N1c1ccccn1 (centres undefined) | -93* | 0.79µM* | 3 | 6% | -7% | 3%[38.3 µM]
C=CC=O | . | 0.022µM* | . | 1% | -7% | 0%
CC12CCC3C(CC=C4CC5(CCC43C)OCCO5)C1CCC2=O (centres undefined) | . | -2% | . | . | . | -2%
N[C@@H](CSC1c2ccccc2-c2ccccc21)C(=O)O | . | 7%[13.5 µM] | . | 3%[11.4 µM] | -4% | 0%
CC1(C)N=C(N)N=C(N)N1c1cccc(C(=O)Nc2ccc(S(=O)(=O)F)cc2)c1 | . | -1%[13.5 µM] | . | 7%[11.4 µM] | -3% | 0%
COc1cc(CCN)ccc1O | . | -7% | 1 | -4% | -16% | 6%
